PubChem BioAssay AID1026 (Columbia University Molecular Screening Center, 2008)

The molecules below were run against Bifunctional epoxide hydrolase 2 (Homo sapiens) (UniProt P34913) (assay: sEH inhibitor concentration-response potency, dose response, biochemical, human sEH, fluorescence, Infinite200 (AID 1026)). Conditions: recombinant human sEH, fluorogenic substrate, at 0.2 µM, hits give high values; call rule not given here.
Bifunctional epoxide hydrolase 2 (Homo sapiens), sequence (P34913 whole entry, looked up): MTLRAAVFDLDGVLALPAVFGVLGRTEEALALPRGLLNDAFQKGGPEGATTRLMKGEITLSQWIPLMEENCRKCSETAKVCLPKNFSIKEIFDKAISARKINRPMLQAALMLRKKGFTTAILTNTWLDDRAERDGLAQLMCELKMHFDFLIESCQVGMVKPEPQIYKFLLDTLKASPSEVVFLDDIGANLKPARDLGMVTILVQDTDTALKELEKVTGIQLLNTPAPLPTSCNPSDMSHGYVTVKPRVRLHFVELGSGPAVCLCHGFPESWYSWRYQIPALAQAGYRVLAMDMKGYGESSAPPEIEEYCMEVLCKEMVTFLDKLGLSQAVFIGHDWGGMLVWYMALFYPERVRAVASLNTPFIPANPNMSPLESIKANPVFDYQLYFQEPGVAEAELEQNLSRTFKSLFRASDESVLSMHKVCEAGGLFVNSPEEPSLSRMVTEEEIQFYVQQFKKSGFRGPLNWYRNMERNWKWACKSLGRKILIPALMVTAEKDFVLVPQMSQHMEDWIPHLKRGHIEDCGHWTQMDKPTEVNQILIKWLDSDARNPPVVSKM

inhibition, inactive:
CCN(CCNC(=O)C1CCN(Cc2nc(-c3ccc(Cl)cc3)oc2C)CC1)c1ccccc1 36.3%, O=C(CSCc1ccc(Cl)cc1)N/N=C/c1ccc(Cl)cc1Cl 55.6%, COc1ccccc1NS(=O)(=O)c1cccc(C(=O)N/N=C(\C)c2ccc(-n3ccnc3)cc2)c1 46.4%, O=C(NCCC1=CCCCC1)C1CCCN(S(=O)(=O)c2ccccc2)C1 (centres undefined) 48.7%, CC1CCCN(S(=O)(=O)c2ccc(C(=O)Nc3nnc(-c4ccccc4Cl)o3)cc2)C1 (centres undefined) 58%, O=C(Nc1ccc(OC(F)F)cc1)Nc1cccc(C(F)(F)F)c1 63.2%, COc1cccc(CNC(=O)C2CCC(CNS(=O)(=O)c3cccc4nsnc34)CC2)c1 (centres undefined) 50.1%, CC(Cc1cccs1)NC(=O)Nc1cccc(Cl)c1 (centres undefined) 51.7%, CCOc1ccc(NC(=O)N2CCC(c3ccc(C)cc3)C2)cc1 (centres undefined) 50.5%, CC(=O)N1CCN(c2ccc(NC(=O)COc3ccc(Cl)cc3Cl)cc2)CC1 38.5%, CCN(CCCNC(=O)C1CCN(S(=O)(=O)N2CCC3(CC2)OCCO3)CC1)c1ccccc1 53.8%, CC(C)(C)c1ccc(C(=O)N2CCC(C(=O)NCCC3=CCCCC3)CC2)cc1 38%, O=C(Nc1cccc(F)c1)NC1CCCCC1 51.9%, O=C(NCC1CCCC(CNC(=O)N2CCc3ccccc32)C1)N1CCc2ccccc21 (centres undefined) 60.4%, CCc1c(C)nc2ncnn2c1N1CCC(C(=O)NCc2ccc3c(c2)OCO3)CC1 41%, CCOc1ccc(NC(=O)NCC2CCN(c3ccc(OC)cc3)C2)cc1 (centres undefined) 26.9%, O=C(Nc1cccc(C(F)(F)F)c1)N1CCC(c2nc(-c3ccc(F)cc3)no2)CC1 68.4%, O=C(NCCC1=CCCCC1)c1ccc2c(c1)N(Cc1ccccc1)C(=O)CS2 52.3%, O=C(NCc1ccc2c(c1)OCO2)C1CCC(CNS(=O)(=O)c2cccc3nsnc23)CC1 (centres undefined) 59.7%, CCCC(=O)Nn1cnc2c(c1=O)C1(CCCCC1)Cc1ccccc1-2 71.2%, O=C(COC(=O)c1ccc(S(=O)(=O)NCc2ccco2)cc1)NC1CCCCCC1 62.6%, CCn1nc(CC(=O)Nc2ccc(-n3cnnn3)c(C)c2)c2ccccc2c1=O 48.9%, Cc1ccc(SCCC(=O)NCCSCc2ccccc2C)cc1 52.5%, Cc1c(Cl)c([N+](=O)[O-])nn1Cc1ccc(C(=O)N/N=C\c2cccc(Br)c2)o1 66.8%, O=C(N/N=C/c1cccc(O)c1)c1csc2ccccc12 54.3%, CC1CCCN(S(=O)(=O)c2ccc(NC(=O)c3cccc(-n4cnnn4)c3)cc2)C1 (centres undefined) 59%, O=C(NCc1cccs1)C1CCC(CNS(=O)(=O)c2ccc(Br)s2)CC1 (centres undefined) 62.3%, CC1CC(C)CN(C(=O)c2ccc3c(=O)n(Cc4ccc5c(c4)OCO5)c(=S)[nH]c3c2)C1 (centres undefined) 54.3%, O=C(Nc1ccc2c(c1)OCCO2)NC12CC3CC(CC(C3)C1)C2 72.8%, Cc1cccc(NC(=O)Nc2cccc(Oc3c(F)c(F)c(F)c(F)c3F)c2)c1 47.7%, Cc1ccc(Cn2ccc(=O)c(Cc3c(Cl)cccc3Cl)c2C)cc1 63.6%, O=C(Nc1ccc(Cc2ccncc2)cc1)C1CCC(N2C(=O)C3C4C=CC(C5CC45)C3C2=O)CC1 (centres undefined) 56.4%, COc1ccc(N2CCC(CNC(=O)Nc3cccc(OC)c3)C2)cc1 (centres undefined) 44.5%, CC(C)c1ccc(NC(=O)N2CCC(c3nc4ccccc4o3)CC2)cc1 66.3%, CCCCC(CC)CNC(=O)C1CCCN(S(=O)(=O)c2cnc[nH]2)C1 (centres undefined) 49.9%, CCn1c(C(=O)N2CCC(C(=O)NCCCSC3CCCCC3)CC2)cc2sccc21 61.7%, O=C(NCCc1c[nH]c2ccccc12)C1CCC(Cn2c(=S)[nH]c3ccccc3c2=O)CC1 (centres undefined) 72.7%, CC(Cc1cccs1)NC(=O)NC1CCCCC1 (centres undefined) 57.2%, O=C(N[C@@H](Cc1ccccc1)C(=O)NC1CCCCCC1)c1ccco1 36.3%
